# Whole data set: some 33,000 sequences, median “E-score (-0.5 to 0.5)” near -0.04, cut for the highest 2% near 0.36. The full list was thinned out, with the highest values kept by preference.
# Target: T1, Hmlalpha2 (UniProt P0CY09)
# T1 sequence: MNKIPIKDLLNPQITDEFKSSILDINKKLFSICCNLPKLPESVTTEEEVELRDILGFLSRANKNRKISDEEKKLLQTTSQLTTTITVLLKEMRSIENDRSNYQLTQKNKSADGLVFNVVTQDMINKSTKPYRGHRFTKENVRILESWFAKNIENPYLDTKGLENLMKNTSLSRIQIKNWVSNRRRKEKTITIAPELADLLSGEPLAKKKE
# Assay: PBM E-score (8-mer binding enrichment) (E-score (-0.5 to 0.5)); higher = stronger / more preferred TF binding
# Conditions: protein concentration: 200 nM; construct: GST-full length
# Experimental: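 Universal 'all 10-mer' protein binding microarrays (Agilent AMADID 015681) probed with GST-tagged S. cerevisiae TFs (full-length or DBD) made by in vitro transcription/translation (PURExpress), about 100-200 nM. Bound TF was detected with fluorescent anti-GST. Each ungapped 8-mer (which stands for itself and its reverse complement) is scored by the PBM enrichment score (E-score), a modified Wilcoxon-Mann-Whitney statistic from -0.5 to +0.5, computed with the Universal PBM Analysis Suite. Scale: above 0.35 generally sequence-specific binding.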
row,Sequence,PBM E-score
1,GCGTAACA,0.29
2,CTAAAAAC,0.0815
3,ATGTTAAA,0.473
4,AGCGTGTA,0.472
5,AAATCCGC,-0.125
6,CGGATATC,-0.0199
7,GAATGTAC,0.16
8,AGGTAAAG,0.19
9,CCTGTAAA,0.328
10,ACACGCGC,0.304
11,AAATTACG,0.309
12,AAAATTGG,-0.167
13,CCCTATCG,-0.272
14,AACGTAAA,0.325
15,AAGTAAGA,0.0354
16,GCAAAACC,-0.272
17,AGTGTAAT,0.357
18,ACAGGGAA,0.0611
19,AGTCTCTC,-0.306
20,ATTTTTAA,0.237
21,CGGCCTAG,-0.322
22,ACTAGGAG,-0.0601
23,ATCGTGTG,0.313
24,CTGTAAGA,0.0715
25,TCATGGAA,-0.157

row,Sequence,PBM E-score
1,ACATGTCA,0.402
2,CGGTGGAG,-0.362
3,AAGCAGGG,-0.116
4,GACCTCGC,-0.148
5,GCATTAGA,0.0569
6,ATACACGC,0.449
7,TCATAGCA,-0.0434
8,GCTATGTA,0.426
9,AGGTACAC,0.0905
10,AGCCCTCC,-0.312
11,TACGCGCA,0.252
12,CCCCCTAC,-0.279
13,AACAACAT,0.385
14,CTGTGTAC,0.35
15,CCGCGTAG,0.294
16,ACATGAAT,0.371
17,TCTCTGAA,-0.162
18,ACATGTTG,0.45
19,TATACAGA,0.251
20,CGTAATCC,0.309
21,AGTTTACC,0.075
22,GTGTAATA,0.456
23,TACAAGGA,0.291
24,TATGTACA,0.429
25,AATGTACT,0.186

row,Sequence,PBM E-score
1,CTAGTTCA,0.0551
2,ATCATGTG,0.209
3,GCGCGTAA,0.416
4,ATATGTAA,0.416
5,CTACACAA,0.369
6,GTTTTATA,0.144
7,CATTACAA,0.411
8,AGACTGGA,-0.0528
9,ACGTAATC,0.392
10,CCGAATGC,-0.125
11,ACGTAATG,0.408
12,TGTAACAA,0.384
13,ACCACCAG,-0.148
14,ACATGACA,0.412
15,ACACATAT,0.317
16,ACACTACT,0.105
17,CACATAGG,0.0614
18,GTTTTAAA,0.22
19,GAGTAATA,0.286
20,CACATGGG,-0.0456
21,CTATACAC,0.213
22,ATGTTTCC,0.0968
23,ACTGTAAT,0.251
24,AACTCTAA,0.0318
25,GAGTTAAC,0.234

row,Sequence,PBM E-score
1,CGCTTGCA,-0.0244
2,ACGATGTA,0.376
3,ACACACAA,0.313
4,CGACTGAC,-0.137
5,ATAACAGG,0.194
6,AACCTAGA,-0.109
7,ATTTACAA,0.453
8,CAACACGA,0.419
9,AAAGCGAC,0.0782
10,AATGTAGG,0.0581
11,ATTAACCA,0.0177
12,CAGTTCTC,-0.179
13,GCCGTGAA,-0.197
14,GAACAAGA,0.139
15,AGTACAAT,0.25
16,ATGTAATA,0.48
17,TACAGGTA,0.135
18,CTATTCGC,-0.117
19,AGGTGTAG,0.0925
20,AGGTAAAT,0.24
21,CGCATTAG,-0.105
22,AAACATCC,0.17
23,ATGTTACA,0.401
24,ATCTACGA,0.014
25,ATGTCAAA,0.354

row,Sequence,PBM E-score
1,CGGACGGA,-0.198
2,GGCGTGTA,0.464
3,AGCAATCG,0.108
4,GGCATGGA,-0.113
5,ACATGAAC,0.366
6,AATACGCT,0.234
7,CGATCTCA,-0.0804
8,CCATTACC,-0.0103
9,CGTGTGTA,0.413
10,ACTTACAT,0.43
11,AGCTTGTC,0.133
12,AAGCCCTA,0.0656
13,TACGCGGA,0.312
14,ATTTTACC,0.188
15,ACGAGCCA,0.0562
16,ACTTACAC,0.378
17,AATACAAA,0.363
18,AATGTATC,0.284
19,TCATACAA,0.0397
20,ACCTATGC,-0.0222
21,ACGCAAAC,0.125
22,CAAACATA,0.118
23,GTGTTGGA,0.224
24,TACACAAA,0.431
25,AAGCATGG,-0.112

row,Sequence,PBM E-score
1,CAGTCCCG,-0.196
2,ATTCCCAC,-0.125
3,ACTACTTG,0.154
4,GACATGTC,0.327
5,GTTTTGAA,0.315
6,CTACATGA,0.421
7,ATACGTAC,0.242
8,ATGTGTGA,0.202
9,GCACATGA,0.0937
10,ACATGAAG,0.338
11,ATGTTACG,0.351
12,CACGCGTG,0.374
13,ATTTAACG,0.355
14,AGCACGAT,0.147
15,GGTGTAAA,0.351
16,ATATACAA,0.343
17,ACTTTACA,0.429
18,CTGTTTTC,0.036
19,GATGAGCC,-0.213
20,GCTTGTAA,0.411
21,AATATGCT,0.0361
22,CCATGTAC,0.398
23,ACGCGTAA,0.394
24,GACTTACA,0.274
25,CGGGAAGC,-0.026

row,Sequence,PBM E-score
1,CCTTGATC,-0.0105
2,ACACGAGA,0.291
3,GCGCAACC,-0.228
4,ACACATGA,0.304
5,ACTACACT,0.253
6,ACGCTACG,0.0651
7,GGATCCAA,-0.0601
8,GCTACACA,0.323
9,GTGTAAGA,0.401
10,ATTTAACC,0.0603
11,CTCGTAGA,-0.0578
12,AACTTCAC,0.121
13,ACTGCTCA,0.0532
14,AGAGCCGA,-0.106
15,ATGCTGCA,0.0587
16,CAAAGGAG,-0.0938
17,AAAACATG,0.434
18,ACGTGTTC,0.211
19,ATCAACAG,0.136
20,CATGTGGA,0.144
21,TACACAGA,0.424
22,CTACAGCC,-0.113
23,ACACGATA,0.433
24,TGTTGAAA,0.37
25,TGGCGTAA,0.108
